Test results from PubChem BioAssay AID1159580 (chemical genetic matrix, 2015).
Where “and” joins values, the source holds several entries; their conditions need not be identical. Identical values can stand only once. About 2,000 (36%) of roughly 5,500 compounds were called active. Another 18% or so got no clear call; they are omitted. Cut-off read from the data, not from the text of the source: active = normalized growth mostly below about 0.91 (no sharp cut-off); inconclusive = no clear call, values can overlap the other calls; inactive = mostly above about 0.92. Some of the results follow.

Assay: chemical genetic growth profiling, strain panel (AID 1159580);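 note: tested at 20 µM; growth read once vehicle control cultures reached saturation at 30 °C; 1 = growth at the plate median or of vehicle wells; lower values mean less growth of the strain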
Conditions: S. cerevisiae deletion strains, growth OD

Measured: normalized growth

CC(=O)O[C@H]1C[C@@H](OC(C)=O)C(C)(C)C2C[C@@H](OC(C)=O)[C@]3(C)C(CC[C@@]4(C)[C@H](c5ccoc5)OC(=O)[C@H]5O[C@]543)[C@]21C (some centres not stated)
inactive: locus YAL021C, strain ccr4, hits give low values 0.993 | locus YAL026C, strain drs2, hits give low values 0.984 | locus YAL030W, strain snc1, hits give low values 0.993 | locus YBL061C, strain skt5, hits give low values 0.993 | locus YBR009C, strain hhf1, hits give low values 1.02 | locus YBR021W, strain FUR4, hits give low values 0.969 | locus YBR023C, strain chs3, hits give low values 0.996 | locus YBR171W, strain sec66, hits give low values 0.991 | locus YBR229C, strain ROT2, hits give low values 0.992 | locus YBR231C, strain swc5, hits give low values 1.01 | locus YBR279W, strain paf1, hits give low values 1 | locus YCL011C, strain gbp2, hits give low values 1 | locus YCL016C, strain dcc1, hits give low values 0.992 | locus YCL029C, strain bik1, hits give low values 1.01 | locus YCL061C, strain MRC1, hits give low values 1 | locus YCL069W, strain vba3, hits give low values 0.999 | locus YCR088W, strain abp1, hits give low values 1 | locus YDL005C, strain med2, hits give low values 0.993 | locus YDL035C, strain GPR1, hits give low values 1.02 | locus YDL040C, strain nat1, hits give low values 0.999 | locus YDL074C, strain BRE1, hits give low values 1.01 | locus YDL101C, strain DUN1, hits give low values 0.991 | locus YDL134C, strain PPH21, hits give low values 0.994 | locus YDL185W, strain tfp1, hits give low values 1 | locus YDL192W, strain arf1, hits give low values 1.01 | locus YDR001C, strain nth1, hits give low values 0.976 | locus YDR069C, strain doa4, hits give low values 0.975 | locus YDR101C, strain arx1, hits give low values 1.02 | locus YDR137W, strain rgp1, hits give low values 0.963 | locus YDR159W, strain sac3, hits give low values 0.96 | locus YDR162C, strain NBP2, hits give low values 1.02 | locus YDR195W, strain ref2 0.954 | locus YDR297W, strain sur2, hits give low values 0.998 | locus YDR318W, strain mcm21, hits give low values 1.01 | locus YDR334W, strain swr1, hits give low values 0.971 | locus YDR335W, strain msn5, hits give low values 0.993 | locus YDR388W, hits give low values 0.999 | locus YDR392W, strain spt3, hits give low values 0.989 | locus YDR502C, strain sam2, hits give low values 0.998 | locus YEL003W, strain gim4, hits give low values 0.988 | locus YEL037C, strain rad23, hits give low values 0.994 | locus YEL061C, strain CIN8 (second series), hits give low values 0.991 | locus YEL061C, strain CIN8, hits give low values 1.02 | locus YER015W, strain faa2, hits give low values 1 | locus YER016W, strain bim1, hits give low values 0.993 | locus YER110C, hits give low values 1 | locus YER111C, strain swi4, hits give low values 0.988 | locus YER155C, strain BEM2 (second series), hits give low values 0.996 | locus YER155C, strain BEM2, hits give low values 1 | locus YER167W, strain BCK2, hits give low values 0.998 | locus YFR010W, strain ubp6, hits give low values 0.973 | locus YGL078C, strain dbp3, hits give low values 0.997 | locus YGL086W, strain mad1, hits give low values 1.02 | locus YGL167C, strain pmr1, hits give low values 0.987 | locus YGL173C, strain kem1, hits give low values 0.999 | locus YGL227W, strain vid30, hits give low values 1.01 | locus YGL240W, strain doc1, hits give low values 0.999 | locus YGL248W, strain PDE1, hits give low values 0.99 | locus YGL253W, strain hxk2, hits give low values 0.995 | locus YGR078C, strain PAC10, hits give low values 0.991 | locus YGR135W, strain pre9, hits give low values 0.979 | locus YGR252W, strain gcn5, hits give low values 0.966 | locus YHR013C, strain ard1, hits give low values 0.987 | locus YHR027C, strain rpn1, hits give low values 0.968 | locus YHR030C, strain SLT2, hits give low values 0.978 | locus YHR079C, strain IRE1 (second series), hits give low values 0.989 | locus YHR079C, strain IRE1, hits give low values 0.984 | locus YHR094C, strain hxt1, hits give low values 1.01 | locus YHR129C, strain ARP1, hits give low values 1.02 | locus YHR142W, strain chs7, hits give low values 1 | locus YHR200W, strain rpn10, hits give low values 0.995 | locus YIL066C, strain RNR3, hits give low values 1.01 | locus YIL073C, strain SPO22, hits give low values 0.989 | locus YIL125W, strain kgd1, hits give low values 0.996 | locus YIR030C, strain dcg1, hits give low values 1 | locus YJL092W, strain hpr5, hits give low values 1.01 | locus YJL095W, strain BCK1 (second series), hits give low values 0.995 | locus YJL095W, strain BCK1, hits give low values 1.02 and 0.984 | locus YJL115W, strain asf1, hits give low values 0.974 | locus YJL129C, strain trk1, hits give low values 0.979 | locus YJL134W, strain LCB3, hits give low values 1.02 | locus YJL154C, strain vps35, hits give low values 0.98 | locus YJL164C, strain tpk1, hits give low values 0.997 | locus YJL166W, strain qcr8, hits give low values 1.03 | locus YJL168C, strain set2, hits give low values 0.999 | locus YJL187C, strain SWE1 (second series), hits give low values 0.989 | locus YJL187C, strain SWE1, hits give low values 0.999 | locus YJR043C, strain POL32, hits give low values 1.02 | locus YJR066W, strain TOR1, hits give low values 0.932 | locus YKL009W, strain mrt4, hits give low values 1 | locus YKL068W, hits give low values 1.01 | locus YKL160W, strain elf1, hits give low values 1 | locus YKL190W, strain CNB1, hits give low values 1.01 | locus YKR001C, strain vps1, hits give low values 1 | locus YKR026C, strain gcn3, hits give low values 0.995 | locus YKR091W, strain srl3, hits give low values 0.989 | locus YLL001W, strain dnm1, hits give low values 0.988 | locus YLL026W, hits give low values 0.997 | locus YLL041C, strain sdh2, hits give low values 0.987 | locus YLR027C, strain aat2, hits give low values 1.01 | locus YLR039C, strain RIC1, hits give low values 0.981 | locus YLR058C, strain SHM2, hits give low values 1.01 | locus YLR102C, strain apc9, hits give low values 0.999 | locus YLR113W, strain HOG1, hits give low values 1.03 | locus YLR221C, strain rsa3, hits give low values 0.995 | locus YLR258W, strain gsy2, hits give low values 0.998 | locus YLR262C, strain YPT6 (second series), hits give low values 0.969 | locus YLR262C, strain YPT6, hits give low values 0.974 | locus YLR268W, strain sec22, hits give low values 1 | locus YLR320W, strain mms22, hits give low values 1.02 | locus YLR330W, strain CHS5, hits give low values 1.01 | locus YLR342W, strain FKS1, hits give low values 1 | locus YLR357W, strain rsc2, hits give low values 0.997 | locus YLR370C, strain arc18, hits give low values 0.995 | locus YLR371W, strain rom2, hits give low values 1 | locus YLR384C, strain iki3, hits give low values 1.01 | locus YLR418C, strain cdc73, hits give low values 0.996 | locus YML016C, strain PPZ1, hits give low values 1.01 | locus YML032C, strain rad52, hits give low values 1 | locus YML120C, strain ndi1, hits give low values 0.995 | locus YML124C, strain tub3, hits give low values 1 | locus YMR058W, strain fet3, hits give low values 0.985 | locus YMR078C, strain ctf18, hits give low values 0.989 | locus YMR125W, strain sto1, hits give low values 0.983 | locus YMR129W, hits give low values 0.994 | locus YMR205C, strain PFK2, hits give low values 0.988 | locus YMR223W, strain ubp8, hits give low values 0.996 | locus YMR231W, strain pep5, hits give low values 0.981 | locus YMR307W, strain GAS1, hits give low values 0.895 | locus YNL067W, strain RPL9B, hits give low values 1.01 | locus YNL071W, strain lat1, hits give low values 0.992 | locus YNL128W, strain TEP1, hits give low values 1.02 | locus YNL153C, strain GIM3, hits give low values 1.02 | locus YNL183C, strain NPR1, hits give low values 0.93 | locus YNL209W, strain ssb2, hits give low values 0.995 | locus YNL233W, strain BNI4, hits give low values 0.974 | locus YNL248C, strain rpa49, hits give low values 0.971 | locus YNL250W, strain rad50, hits give low values 0.98 | locus YNL271C, strain bni1, hits give low values 1 | locus YNL298W, strain CLA4, hits give low values 1.01 | locus YNL307C, strain MCK1, hits give low values 0.986 | locus YNL322C, strain KRE1 (second series), hits give low values 0.999 | locus YNR049C, strain mso1, hits give low values 0.991 | locus YNR052C, strain pop2, hits give low values 0.996 | locus YOL012C, strain htz1 1 | locus YOL147C, strain pex11, hits give low values 0.999 | locus YOR001W, strain rrp6, hits give low values 0.979 | locus YOR061W, strain CKA2, hits give low values 0.997 | locus YOR069W, strain VPS5, hits give low values 0.991 | locus YOR070C, strain gyp1, hits give low values 0.986 | locus YOR080W, strain dia2, hits give low values 0.997 | locus YOR083W, strain WHI5, hits give low values 1 | locus YOR106W, strain vam3, hits give low values 0.983 | locus YOR136W, strain idh2, hits give low values 0.996 | locus YOR144C, strain elg1, hits give low values 1 | locus YOR184W, strain ser1, hits give low values 1 | locus YOR231W, strain MKK1, hits give low values 0.987 | locus YOR265W, strain rbl2, hits give low values 0.989 | locus YOR270C, strain vph1, hits give low values 0.858 | locus YOR290C, strain snf2, hits give low values 0.994 | locus YOR316C, strain cot1, hits give low values 0.999 | locus YPL051W, strain arl3, hits give low values 1 | locus YPL055C, strain LGE1, hits give low values 1.02 | locus YPL078C, strain atp4, hits give low values 1.01 | locus YPL106C, strain sse1, hits give low values 1.05 | locus YPL240C, strain hsp82, hits give low values 0.994 | locus YPL256C, strain CLN2, hits give low values 0.989 | locus YPR119W, strain clb2, hits give low values 1.01 | locus YPR141C, strain kar3, hits give low values 0.996 | locus YPR163C, strain tif3, hits give low values 1 | locus YPR167C, strain met16, hits give low values 1 | strain wtn01, hits give low values 1
